Experiment [1] in a line: NCI Yeast Anticancer Drug Screen. Data for the rad50 strain (AID 155).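 Note: 0% = growth of vehicle-only cultures of the same strain.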 To be noted: S. cerevisiae rad50 strain growth inhibition; at 50.0 µM; stronger effect = higher value. The method in brief:
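Growth of the mutant yeast was measured after compound exposure and referenced to vehicle-treated cultures.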

A short description of experiment [2]: NCI Yeast Anticancer Drug Screen. Data for the mec2-1 strain (AID 157). To be noted: S. cerevisiae mec2-1 strain, at 50.0 µM, stronger effect = higher value. In short, it runs like this: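 Cells of the genetically defined mec2-1 yeast strain are incubated with test compound. Inhibition of growth is calculated against vehicle-treated controls.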
Experiment [3] is described as follows: NCI Yeast Anticancer Drug Screen. Data for the sgs1 mgt1 strain (AID 161).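 Note: 0% = growth of cultures given vehicle only.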 To be noted: S. cerevisiae sgs1 mgt1 strain, at 50.0 µM, stronger effect = higher value. The method in brief:
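Genetically altered yeast, compound exposure, growth inhibition relative to vehicle.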

A short description of experiment [4]: NCI Yeast Anticancer Drug Screen. Data for the cln2 rad14 strain (AID 165).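 Note: 0% = growth equal to vehicle treated cultures.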 To be noted: S. cerevisiae cln2 rad14 strain, at 50.0 µM, stronger effect = higher value. The method in brief: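 The screen exposed genetically defined yeast (cln2 rad14) to test compounds and scored growth inhibition relative to vehicle-treated controls.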
A short description of experiment [5]: NCI Yeast Anticancer Drug Screen. Data for the bub3 strain (AID 167). To be noted: S. cerevisiae bub3 mutant strain, at 50.0 µM, stronger effect = higher value. In short, it runs like this: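 Whole-cell yeast assay. The mutant strain was incubated with compounds, and growth inhibition was determined by comparison with vehicle-treated cells.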
Experiment [6] can be described thus: NCI Yeast Anticancer Drug Screen. Data for the mlh1 rad18 strain (AID 175). To be noted: S. cerevisiae mlh1 rad18 strain growth inhibition; at 50.0 µM; stronger effect = higher value. The method in brief:
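Compound-treated yeast growth, normalised to vehicle controls. Strain bears defined DNA repair mutations.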

Data on 18 compounds can be found in PubChem BioAssay (NCI).

The structures appear in SMILES notation. About 79,000 compounds went through this panel and 15% of them were active in at least one assay; those are over-represented in the sample as a whole. A number with no mark means an inactive call. Activity calls are given as the source filed them. Cut-off read from the data, not from the text of the source: active = growth inhibition above about 70%; inactive = the rest.

As to `Fc1cc(F)c2c(c1)Nc1cc(F)cc(F)c1S2`, the growth inhibition was 27.5% in experiment [1]; 21.6% in experiment [2]; 4.75% in experiment [3]; -13.6% in experiment [4]; 22.9% in experiment [5]; 12.7% in experiment [6].

For the compound `CCCCCCCCCCCO/N=C\c1c2c(O)c3c(O)c(C)c4c(c3c1O)C(=O)C(C)(O/C=C\C(OC)C(C)C(OC(C)=O)C(C)C(O)C(C)C(O)C(C)/C=C\C=C(\C)C(=O)N2)O4` (stereo not drawn), the growth inhibition in experiment [1] is -4.75%; in experiment [2] it was -4.75%; in experiment [3], -13.7%; in experiment [4] it was -9.75%; in experiment [5] it was -5.1%; in experiment [6], 26.2%.

Regarding `COc1cccc(/C=C\C#N)c1`, the growth inhibition in experiment [1] is -23.1%; in experiment [2], -1.3%; in experiment [3], -45%; in experiment [4] it was -7.05%; in experiment [5] it was -26.9%; in experiment [6], -22.1%.

As for `O=S(=O)(NC1CCC(CC2CCCCC2)CC1)c1ccccc1` (stereo not drawn), the growth inhibition in experiment [1] was 81% (active); in experiment [2], 42%; in experiment [3], 47.5%; in experiment [4] it was 40%; in experiment [5], 88.4% (active); in experiment [6], 82.5% (active).

On to `C=CCSc1nc2ccc(N3C(=O)CCC3=O)cc2s1`, for which the growth inhibition in experiment [1] is 15.4%; in experiment [2], -11.7%; in experiment [3] it was -10.6%; in experiment [4], 10.2%; in experiment [5], 6.05%; in experiment [6], 4%.

For the compound `Cc1cccc(NC(=O)Nc2cccc(Cl)c2Cl)n1`, the growth inhibition in experiment [1] was 15.9%; in experiment [2], 13.7%; in experiment [3] it was 13.6%; in experiment [4] it was 15.1%; in experiment [5] it was 23.9%; in experiment [6], 18.6%.

`Fc1ccc2nncc(/C=C/c3ccccn3)c2c1`: the growth inhibition is 41.8% in experiment [1]; -3.55% in experiment [2]; 4.2% in experiment [3]; -16.9% in experiment [4]; 24.2% in experiment [5]; 19.4% in experiment [6].

Regarding `CC1=CC(C)S(=O)(=O)C1` (stereo not drawn), the growth inhibition in experiment [1] was -38.4%; in experiment [2], -46.2%; in experiment [3] it was -89.1%; in experiment [4], -5.7%; in experiment [5], -57.8%; in experiment [6], -16.7%.

Turning to `O=C(Nc1ccc(Cl)cc1)Nc1nnc(-c2ccc(-c3nnc(NC(=O)Nc4ccc(Cl)cc4)o3)cc2)o1`, the growth inhibition in experiment [1] is 28.4%; in experiment [2], 0.4%; in experiment [3] it was 26.4%; in experiment [4], -34.3%; in experiment [5] it was 18%; in experiment [6], 21.6%.

As to `CCOC(=O)NC(=O)CC#N`, the growth inhibition in experiment [1] is -5.5%; in experiment [2], -29.8%; in experiment [3], 13.4%; in experiment [4], 5.05%; in experiment [5], -4.2%; in experiment [6], 10.7%.

Take `Fc1cccc(CSc2cnnc(SCc3cccc(F)c3)c2SCc2cccc(F)c2)c1`: the growth inhibition was -14.8% in experiment [1]; -7.1% in experiment [2]; -13.7% in experiment [3]; 14.6% in experiment [4]; -10.8% in experiment [5]; -32% in experiment [6].

As for `Nc1nc(N)c(N=Nc2ccccc2[N+](=O)[O-])c(=O)[nH]1`, the growth inhibition in experiment [1] was 5.85%; in experiment [2], -15.8%; in experiment [3], 2.4%; in experiment [4], -4.95%; in experiment [5] it was 11.1%; in experiment [6] it was -1.05%.

In the case of `COc1ccc(NC(=O)N(C)Cc2ccccc2Cl)cc1`, the growth inhibition in experiment [1] was -0.35%; in experiment [2] it was -10.8%; in experiment [3], 1.9%; in experiment [4] it was -12.6%; in experiment [5], 11.2%; in experiment [6] it was 0.4%.

On to `O=c1cc(O)cc2n1CCC2`, for which the growth inhibition is 5.15% in experiment [1]; 4.6% in experiment [2]; -11.4% in experiment [3]; 16.4% in experiment [4]; -14.8% in experiment [5]; 0.35% in experiment [6].

On to `N#CCc1ccccc1C(C#N)C(=O)CCC(=O)C(C#N)c1ccccc1CC#N` (stereo not drawn), for which the growth inhibition in experiment [1] is 45.6%; in experiment [2] it was 26.1%; in experiment [3] it was 22.6%; in experiment [4] it was -28.4%; in experiment [5], 6.75%; in experiment [6], 44.7%.

Turning to `CCc1ccccc1NC(=O)C1=C(C)NC(C)=C(C(=O)Nc2ccccc2CC)C1c1ccc(NC(C)=O)cc1`, the growth inhibition is -11.1% in experiment [1]; 19.8% in experiment [2]; 3.25% in experiment [3]; 13.6% in experiment [4]; 11.4% in experiment [5]; -4.25% in experiment [6].

`NC(CCCCCCCCCCP(=O)(O)O)C(=O)O` (stereo not drawn): the growth inhibition is -39.6% in experiment [1]; -41.5% in experiment [2]; -76.4% in experiment [3]; -12.1% in experiment [4]; -19.6% in experiment [5]; -18.6% in experiment [6].

For the compound `Clc1ccc(CSc2cnnc(SCc3ccc(Cl)c(Cl)c3)c2SCc2ccc(Cl)c(Cl)c2)cc1Cl`, the growth inhibition in experiment [1] was 1.2%; in experiment [2], 5.15%; in experiment [3], 3.9%; in experiment [4] it was -5.9%; in experiment [5], -0.8%; in experiment [6], 17.1%.
